Reference: PubChem BioAssay (EPA / NIEHS)
Active and inactive are the calls of the source. Rule for the calls: active = hit-call score of the fitted dose curve at least 0.9, where 1 is the maximum; inactive = score below 0.9.

What was measured:
[1] = read-out: Vascular endothelial growth factor receptor 2 (Homo sapiens) (UniProt P35968); assay: BSK_4H_VEGFRII: BioMAP Diversity Plus: 4H Assay for Vascular endothelial growth factor receptor 2 (VEGFR2) Biomarker Activity (AID 2283031); details: primary human endothelial cells (HUVEC); actives raise or lower the signal;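 for AC50: cell-surface VEGFR2 protein level quantified by ELISA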
Summary of the method: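 Primary human umbilical vein endothelial cells (4H system), 24 h exposure; cell-surface VEGFR2 measured by ELISA. Bidirectional fitting versus DMSO; cytotoxicity checked in parallel by SRB total-protein staining.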

[2] = read-out: Human Leukocyte Antigen - DR isotype (HLADR), HLA-DRA (gene 3122); assay: BSK_BE3C_HLADR: BioMAP Diversity Plus: BE3C Assay for Human Leukocyte Antigen - DR isotype (HLADR) Biomarker Activity (AID 2283032); details: primary human bronchial epithelial cells; actives raise or lower the signal
Summary of the method: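 Human primary bronchial epithelial cells in the BE3C system were exposed to chemicals for 24 h, after which HLA-DR levels were quantified by ELISA. Activity was fitted bidirectionally, gain or loss of signal, against DMSO as negative control and baseline.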

[3] = read-out: Vascular cell adhesion molecule 1 (VCAM1), VCAM1 (gene 7412); assay: BSK_4H_VCAM1: BioMAP Diversity Plus: 4H Assay for Vascular cell adhesion molecule 1 (VCAM1) Biomarker Activity (AID 2283033); details: primary human endothelial cells (HUVEC); actives raise or lower the signal
Summary of the method: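 Primary human umbilical vein endothelial cells were exposed to chemicals for 24 h, after which VCAM-1 was quantified by ELISA. Responses were fitted bidirectionally against DMSO as negative control and activity baseline.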

[4] = read-out: Interferon-gamma inducible Protein 10 (IP10), CXCL10 (gene 3627); assay: BSK_BE3C_IP10: BioMAP Diversity Plus: BE3C Assay for Interferon-gamma inducible Protein 10 (IP10) Biomarker Activity (AID 2283034); details: primary human bronchial epithelial cells; actives raise or lower the signal
Summary of the method: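 Human primary bronchial epithelial cells were exposed to chemicals for 24 hours, after which IP-10 levels were measured by ELISA. Data were fitted bidirectionally against DMSO, which served as the negative control and activity baseline.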

[5] = read-out: Monokine induced gamma interferon (MIG), CXCL9 (gene 4283); assay: BSK_BE3C_MIG: BioMAP Diversity Plus: BE3C Assay for Monokine induced gamma interferon (MIG) Biomarker Activity (AID 2283035); details: primary human bronchial epithelial cells; actives raise or lower the signal
Summary of the method: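 ELISA read-out of MIG in human lung bronchial epithelial primary cultures, 24 h post-dosing. Bidirectional curve fit vs DMSO baseline.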

[6] = read-out: Transforming growth factor beta 1 (TGFb1), TGFB1 (gene 7040); assay: BSK_BE3C_TGFb1: BioMAP Diversity Plus: BE3C Assay for Transforming growth factor beta 1 (TGFb1) Biomarker Activity (AID 2283036); details: primary human bronchial epithelial cells; actives raise or lower the signal
Summary of the method: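 Human primary bronchial epithelial cells (BE3C system) were dosed with chemical and TGF-b1 levels measured by ELISA at 24 h. Activity was fitted bidirectionally relative to DMSO negative control as baseline.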

[7] = read-out: Plasminogen activator inhibitor-1 (PAI1), SERPINE1 (gene 5054); assay: BSK_BE3C_PAI1: BioMAP Diversity Plus: BE3C Assay for Plasminogen activator inhibitor-1 (PAI1) Biomarker Activity (AID 2283037); details: primary human bronchial epithelial cells; actives raise or lower the signal
Summary of the method: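 Human primary bronchial epithelial cells were exposed to chemical for 24 h, then PAI-1 was quantified by ELISA. Activity was fitted bidirectionally relative to the DMSO negative control baseline.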

[8] = read-out: urokinase plasminogen activator (uPA), PLAU (gene 5328); assay: BSK_BE3C_uPA: BioMAP Diversity Plus: BE3C Assay for urokinase plasminogen activator (uPA) Biomarker Activity (AID 2283038); details: primary human bronchial epithelial cells; actives raise or lower the signal
Summary of the method: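 Primary human bronchial epithelial cells, uPA measured by ELISA 24 h after dosing. Bidirectional change relative to DMSO; cytotoxicity checked in parallel cultures by sulforhodamine B total-protein staining.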

[9] = read-out: Urokinase-type plasminogen activator receptor (uPAR), PLAUR (gene 5329); assay: BSK_BE3C_uPAR: BioMAP Diversity Plus: BE3C Assay for Urokinase-type plasminogen activator receptor (uPAR) Biomarker Activity (AID 2283039); details: primary human bronchial epithelial cells; actives raise or lower the signal
Summary of the method: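 Primary human bronchial epithelial cells were dosed with chemical and harvested 24 h later; uPAR was quantified by ELISA. Activity was fitted bidirectionally against DMSO as negative control and baseline.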

[10] = read-out: Interleukin-6 (IL6), IL6 (gene 3569); assay: BSK_CASM3C_IL6: BioMAP Diversity Plus: CASM3C Assay for Interleukin-6 (IL6) Biomarker Activity for (AID 2283040); details: primary human coronary artery smooth muscle cells; actives raise or lower the signal
[11] = read-out: Tissue plasminogen activator (tPA), PLAT (gene 5327); assay: BSK_BE3C_tPA: BioMAP Diversity Plus: BE3C Assay for Tissue plasminogen activator (tPA) Biomarker Activity (AID 2283041); details: primary human bronchial epithelial cells; actives raise or lower the signal
Summary of the method: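 Human primary bronchial epithelial cells were dosed with chemical and tPA biomarker levels measured by ELISA 24 hours later. Activity was fitted bidirectionally against DMSO as negative control and baseline.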

[12] = read-out: Interleukin-8 (IL8), CXCL8 (gene 3576); assay: BSK_CASM3C_IL8: BioMAP Diversity Plus: CASM3C Assay for Interleukin-8 (IL8) Biomarker Activity (AID 2283042); details: primary human coronary artery smooth muscle cells; actives raise or lower the signal;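 note: IL-8 protein level quantified by ELISA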
[13] = read-out: Human Leukocyte Antigen - DR isotype (HLADR), HLA-DRA (gene 3122); assay: BSK_CASM3C_HLADR: BioMAP Diversity Plus: CASM3C Assay for Human Leukocyte Antigen - DR isotype (HLADR) Biomarker Activity (AID 2283043); details: primary human coronary artery smooth muscle cells; actives raise or lower the signal;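 note: cell-surface HLA-DR protein level quantified by ELISA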
[14] = read-out: Macrophage colony-stimulating factor (MCSF), CSF1 (gene 1435); assay: BSK_CASM3C_MCSF: BioMAP Diversity Plus: CASM3C Assay for Macrophage colony-stimulating factor (MCSF) Biomarker Activity (AID 2283044); details: primary human coronary artery smooth muscle cells; actives raise or lower the signal;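 note: M-CSF protein amount quantified by ELISA after 24 h exposure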
[15] = read-out: Low-density lipoprotein receptor (LDLR), LDLR (gene 3949); assay: BSK_CASM3C_LDLR: BioMAP Diversity Plus: CASM3C Assay for Low-density lipoprotein receptor (LDLR) Biomarker Activity (AID 2283045); details: primary human coronary artery smooth muscle cells; actives raise or lower the signal;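 note: LDLR protein level on the cell surface quantified by ELISA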
[16] = read-out: Monocyte Chemoattractant Protein-1 (MCP1), CCL2 (gene 6347); assay: BSK_CASM3C_MCP1: BioMAP Diversity Plus: CASM3C Assay for Monocyte Chemoattractant Protein-1 (MCP1) Biomarker Activity (AID 2283046); details: primary human coronary artery smooth muscle cells; actives raise or lower the signal;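 note: MCP-1 level quantified by ELISA 24 h after dosing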
[17] = BSK_CASM3C_Proliferation: Cell Proliferation Assessment in the BioMAP Diversity Plus: CASM3C Assay (AID 2283047); details: primary human coronary artery smooth muscle cells;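 note: sulforhodamine B total protein stain as relative cell number at 560 nm; sub-confluent cells exposed 48 h before staining; fitted both ways against DMSO so gain or loss of cell number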
[18] = read-out: Monokine induced gamma interferon (MIG), CXCL9 (gene 4283); assay: BSK_CASM3C_MIG: BioMAP Diversity Plus: CASM3C Assay for Monokine induced gamma interferon (MIG) Biomarker Activity (AID 2283048); details: primary human coronary artery smooth muscle cells; actives raise or lower the signal;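 note: MIG protein level measured by ELISA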
[19] = read-out: serum amyloid A (SAA), SAA1 (gene 6288); assay: BSK_CASM3C_SAA: BioMAP Diversity Plus: CASM3C Assay for serum amyloid A (SAA) Biomarker Activity (AID 2283049); details: primary human coronary artery smooth muscle cells; actives raise or lower the signal;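 note: SAA protein level quantified by ELISA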
[20] = BSK_CASM3C_SRB: Viability Assessment in the BioMAP Diversity Plus: CASM3C Assay (AID 2283050); details: primary human coronary artery smooth muscle cells;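 note: total protein by SRB staining as cytotoxicity measure in parallel cultures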

Measured: AC50

Brc1ccc(Oc2ccccc2)cc1
inactive: [1] | [2] | [3] | [4] | [5] | [6] | [7] | [8] | [9] | [10] | [11] | [12] | [13] | [14] | [15] | [16] | [17] | [18] | [19] | [20]

OCCCBr
inactive: [1] | [2] | [3] | [4] | [5] | [6] | [7] | [8] | [9] | [10] | [11] | [12] | [13] | [14] | [15] | [16] | [17] | [18] | [19] | [20]

CC(C)(C)C(O)(CCc1ccc(Cl)cc1)Cn1cncn1 (stereo not given)
inactive: [1] | [2] | [3] | [4] | [5] | [6] | [7] | [8] | [9] | [10] | [11] | [12] | [13] | [14] | [15] | [16] | [17] | [18] | [19] | [20]

Cc1cccc(N)c1N
active: [3] 13.6 µM | [14] 3.73 µM
inactive: [1] | [2] | [4] | [5] | [6] | [7] | [8] | [9] | [10] | [11] | [12] | [13] | [15] | [16] | [17] | [18] | [19] | [20]

C1=Cc2cccc3cccc1c23
inactive: [1] | [2] | [3] | [4] | [5] | [6] | [7] | [8] | [9] | [10] | [11] | [12] | [13] | [14] | [15] | [16] | [17] | [18] | [19] | [20]

Cc1cc(N=Nc2ccccc2C)ccc1N
inactive: [1] | [2] | [4] | [5] | [6] | [8] | [9] | [10] | [11] | [12] | [13] | [14] | [15] | [16] | [18] | [19] | [20]
active: [3] 33.1 µM | [7] 12 µM | [17] 23.6 µM

COc1cc(C=O)cc2c1[C@H](COC(N)=O)[C@]1(OC(C)=O)ON2C[C@H]2[C@@H]1N2C(C)=O
active: [1] 4.42 µM | [2] 1.74 µM | [3] 13.4 µM | [4] 2.72 µM | [5] 9.98 µM | [6] 4.63 µM | [7] 1.99 µM | [8] 7.92 µM | [9] 6.18 µM | [10] 6.63 µM | [11] 2.11 µM | [12] 3.6 µM | [13] 1.18 µM | [14] 1.3 µM | [15] 3.91 µM | [16] 4.5 µM | [17] 0.485 µM | [18] 3.59 µM | [19] 4.54 µM | [20] 3.7 µM

[As]#[In]
inactive: [1] | [2] | [3] | [4] | [5] | [6] | [7] | [8] | [9] | [10] | [11] | [12] | [13] | [14] | [15] | [16] | [17] | [18] | [19] | [20]

Nc1cc(Cl)cc(C(=O)O)c1Cl
inactive: [1] | [2] | [3] | [4] | [5] | [6] | [7] | [8] | [9] | [10] | [11] | [12] | [13] | [14] | [15] | [16] | [17] | [18] | [19] | [20]

CO[C@@H]1[C@H](OC(=O)NC(=O)CCl)CC[C@]2(CO2)[C@H]1[C@@]1(C)O[C@@H]1CC=C(C)C
inactive: [1] | [5] | [6] | [8] | [10] | [12] | [14] | [15] | [16] | [18] | [19] | [20]
active: [2] 7.85 µM | [3] 6.62 µM | [4] 9.12 µM | [7] 6.98 µM | [9] 5.83 µM | [11] 7.73 µM | [13] 8.37 µM | [17] 1.99 µM

CC(C)COC(=O)c1ccccc1C(=O)OCC(C)C
active: [3] 14.1 µM
inactive: [1] | [2] | [4] | [5] | [6] | [7] | [8] | [9] | [10] | [11] | [12] | [13] | [14] | [15] | [16] | [17] | [18] | [19] | [20]

Cc1ccc(N)cc1
inactive: [1] | [2] | [3] | [4] | [5] | [6] | [7] | [8] | [9] | [10] | [11] | [12] | [13] | [14] | [15] | [16] | [17] | [18] | [19] | [20]
